This is an account of results in PubChem BioAssay (Tox21).

Structures are written as SMILES. Results filed as inconclusive are left out. Entries that show only a call come without a potency. Active and inactive are the calls of the source. Calls follow the shape of the dose curve; as a rule, active = well fitted inhibition curve with a large enough effect in the repeat runs; inconclusive = weak or mixed curves, or effect the other way; inactive = no such curve, though single readings can be large or run the other way.
Potency is read from the fitted curve at half-maximal effect.

In the assay the target is Nuclear receptor subfamily 1 group I member 3 (Homo sapiens) (UniProt Q14994). The assay can be described thus: qHTS assay to identify small molecule antagonists of the constitutive androstane receptor (CAR) signaling pathway (AID 1224838).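 Also: HepG2 cells stably expressing hCAR with CYP2B6 luciferase reporter stimulated by CITCO; nearly all actives have a fitted effect of over 40% in size.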 The conditions noted are these: HepG2-CYP2B6-hCAR luciferase, CITCO-stimulated, 24 h; series mostly up to 92.4 µM. The source says: U.S. Tox21 Program National Center for Advancing Translational Sciences [NCATS] NIH Chemical Genomics Center [NCGC] U.S. Environmental Protection Agency [EPA] National Institutes of Environmental Health Sciences [NIEHS] National Toxicology Program [NTP] U.S. Food and Drug Administration [FDA] Tox21 Assay Overview: The constitutive androstane receptor (CAR) is a nuclear receptor which regulates multiple drug metabolizing enzymes (DMEs) and transporters. Activating CAR will generally increase the transcription and subsequent translation of CYP2B6 and CYP3A4. These two DMEs represent about 50% of the drug metabolizing potential in the body. When CAR is deactivated, the metabolizing potential in the body will decrease, subsequently increasing the toxicity in the body or lowering the therapeutic potential of a pro-drug. Recently, there have also been studies performed indicating CARs role in energy metabolism and cancer therapy. Therefore, inhibiting CARs activity could have a potential effect on diabetes and cancer. Identifying environmental toxins and compounds which modulate CAR, through the use of the Tox21 10K compound collection, will be an important step in determining the toxicity and potential therapeutic effects these factors will have on the human body.
Nuclear receptor subfamily 1 group I member 3 (Homo sapiens), sequence (Q14994 whole entry, looked up): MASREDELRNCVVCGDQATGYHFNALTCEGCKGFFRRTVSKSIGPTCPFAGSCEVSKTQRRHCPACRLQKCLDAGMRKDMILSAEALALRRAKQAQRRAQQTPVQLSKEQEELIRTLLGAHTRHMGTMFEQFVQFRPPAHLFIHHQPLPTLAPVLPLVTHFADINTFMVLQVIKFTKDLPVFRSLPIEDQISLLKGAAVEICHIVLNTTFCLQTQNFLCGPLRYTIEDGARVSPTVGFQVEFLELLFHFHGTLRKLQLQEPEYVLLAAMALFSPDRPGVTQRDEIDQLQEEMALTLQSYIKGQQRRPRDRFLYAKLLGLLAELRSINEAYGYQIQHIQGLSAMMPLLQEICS
Tox21 Assay Protocol Summary: A double-stable (hCAR and CYP2B6-2.2kb) transfected cell line, derived from human hepatoma (HepG2) cells, was utilized for the duration of the quantitative high-throughput screens. The HepG2-CYP2B6-hCAR cells suspended in DMEM culture medium supplemented with 10% FBS, 5 ug/mL blasticidin, 0.5 mg/mL geneticin, 100 U/mL penicillin and 100 ug/mL streptomycin were dispensed at 2500 cells/4 uL/well in 1536-well white solid bottom plates using a Multidrop Combi. After the assay plates were incubated at 37 C/5% CO2 for 4 hrs, 23 nL of compounds at 15 concentrations (from 5-48 columns) or positive control (from 1 to 4 columns) were transferred to the assay plates using a Pintool station. One uL of CITCO, was added using a Flying Reagent Dispenser to generate a final concentration of 50 nM CITCO inside each well. After a 24 hr incubation period at 37 C/5% CO2, four uL of ONE-Glo reagent was added into the assay plates using a Flying Reagent Dispenser. After a 30 min incubation period at room temperature, the luminescence intensity in the assay plates was measured using a ViewLux plate reader.
Take `O=C(O)c1ccc2cc(O)ccc2c1`: the Potency result was “inactive”.
To `C=C(C)C(=O)OCCCCCCCCCCOC(=O)C(=C)C` belongs “inactive”.
In the case of `CC(CCl)OC(C)CCl` (stereo not given), the Potency entry is “inactive”.
`SCCOCCOCCS`: the Potency entry is “inactive”.
`Cc1cc(C)c(C)c(O)c1`: the Potency entry was “inactive”.
In the case of `OCCOc1cccc(OCCO)c1`, the Potency entry is “inactive”.
Take `CC(C(=O)O)c1ccc(/C=C2\CCCCC2=O)cc1` (stereo not given): the Potency entry is “inactive”.
In the case of `CCc1ccc2c(c1)C(=O)c1ccccc1C2=O`, the Potency result was “inactive”.
In the case of `CCOc1cc(OCC)c(C(C)=O)cc1OCC`, the Potency result is “inactive”.
To `CC(C)Cc1nccs1` belongs “inactive”.
Next, `C[Si](C)(C)O[Si](C)(C)O[Si](C)(C)C`: “inactive”; `COc1ccc(/C=C/c2cc(OC)cc(=O)o2)cc1`: “inactive”; `N#Cc1ccc(CC(=O)c2cccc(C(F)(F)F)c2)cc1`: “inactive”.
With `CCCCCCCCOCCCN`, the Potency result was “inactive”.
Next, `CC(C)CCCCCCCOC(=O)c1ccc(C(=O)OCCCCCCCC(C)C)c(C(=O)OCCCCCCCC(C)C)c1`: “inactive”; `CCc1ccc(C(=O)C(C)CN2CCCCC2)cc1` (stereo not given): “inactive”; `Cc1c(Nc2ncccc2C(=O)O)cccc1C(F)(F)F`: “inactive”.
To `Nc1ncnc2c1ncn2[C@@H]1O[C@H](CO)[C@@H](O)[C@H]1O` belongs “inactive”; to `Cc1c(Cl)cccc1Nc1ccccc1C(=O)O`, “inactive”.
To `CC(C)(C(=O)O)c1ccc(C(O)CCCN2CCC(C(O)(c3ccccc3)c3ccccc3)CC2)cc1` (stereo not given) belongs “inactive”; to `Oc1ccc(Oc2ccccc2)cc1`, “inactive”; to `CC1(C)CC(O)CC(C)(C)N1[O]`, “inactive”.
In the case of `Nc1ccccc1Nc1ccccc1`, the Potency entry is “inactive”.
To `c1ccc(CCNc2nc(-c3ccccc3)cs2)cc1` belongs “inactive”; to `Nc1ccc(C(=O)Oc2ccccc2)c(O)c1`, “inactive”.
On to `CCCCOC(=O)CC#N`, for which the Potency entry was “inactive”.
To `[O-][n+]1ccc(Cl)cc1` belongs “inactive”; to `CCCCCCCCNC`, “inactive”.
For `O=c1[nH]nc(-c2ccc([N+](=O)[O-])o2)o1`, the Potency result is “inactive”.
To `CC(C)=CCC/C(C)=C/C=N/O` belongs “inactive”; to `NC(=O)c1ccccc1C(N)=O`, 30.8 µM (active).
Take `CCC(C(=O)O)c1ccc(N2Cc3ccccc3C2=O)cc1` (stereo not given): the Potency result is “inactive”.
To `O=C(O)CCc1nc2ccccc2[nH]1` belongs “inactive”; to `C=CC(O)CCCCC` (stereo not given), “inactive”.
To `COC(=O)C(C)(C)C` belongs “inactive”; to `CCCCOc1ccc(N)cc1`, “inactive”.
Regarding `CC(=O)CC/C=C(\C)CC/C=C(\C)CC/C=C(\C)CCC=C(C)C`, the Potency entry was “inactive”.
Consider `Nc1ccc(F)cc1F`, for which the Potency result is “inactive”.
Next, `C1CCN(CN2CCCCC2)CC1`: “inactive”; `O=C(OCCOCCOCCOC(=O)c1ccccc1)c1ccccc1`: “inactive”.
